Measurements from PubChem BioAssay (NCI).
About 83,000 compounds went through this panel and 20% of them were active in at least one assay; those are over-represented in the sample as a whole.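 Activity criterion: percent growth below 10, measured after cells in 96-well plates were exposed to a single compound concentration for 48 hours.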 Unmarked numbers belong to inactive results. Calls of active or inactive are those of the source.

Test system: RXF 393 renal
Test: NCI-60 one-dose screen, 48 h (100 = growth as untreated, 0 = no growth, -100 = all killed)
Conditions: 10 µM unless noted

Row | SMILES | growth
1 | CCCCN(CCCC)c1ccc(C(=N)c2ccc(N(CCCC)CCCC)cc2)cc1 | -94.8% (active)
2 | Clc1ccc(-c2nc3ccccc3s2)cc1Cl | 109%
3 | Cc1nc2c3c(ncn2n1)Oc1c(c(=O)[nH]c2ccccc12)C3c1ccc(Cl)cc1 (configuration not stated) | 113%
4 | O=C(NNC(=S)Nc1ccccc1)c1cc2ccc1CCc1ccc(cc1)CC2 | 83.7%
5 | O=C(Nc1ccc2c(c1)OCCO2)C(=O)c1c[nH]c2ccccc12 | 24.3%
6 | COc1ccc2c(c1)C(c1cc(OC)c3c(c1)OCO3)C1=C(COC1=O)N2 (configuration not stated) | -8.85% (active)
7 | Fc1ccc(Nc2nc(NCCNc3ccnc4cc(Cl)ccc34)nc(N3CCOCC3)n2)cc1 | 21.3%
8 | S=c1[nH]nc(-c2cc3ccc2CCc2ccc(cc2)CC3)n1-c1ccccc1 | 129%
9 | CC(C)(C)NCCC(O)c1cc2c(Cl)cc(Cl)cc2c2cc(C(F)(F)F)ccc12 (configuration not stated) | -95.9% (active)
10 | CCN(CC)CCC(CNc1c2ccc(Cl)cc2nc2ccc(OC)cc12)c1ccccc1 (configuration not stated) | -97.7% (active)
11 | Cc1ccc(S(=O)(=O)C2=C3C(=C(c4ccccc4)c4ccccc43)CN(S(=O)(=O)c3ccc(C)cc3)C2)cc1 | 47.1%
12 | Cc1ccc(S(=O)(=O)NCCNc2nccc(-c3c(-c4cccc(N)c4)nc4sccn34)n2)cc1 | 102%
13 | CC(C)NCCCNC1=C(Cl)C(=O)c2ccccc2C1=O | 119%
14 | COc1cccc(CC(C)=C(c2ccc(OCCN(C)C)cc2)c2ccc(OCCN(C)C)cc2)c1 | -62.6% (active)
15 | S=c1[nH]nc(-c2cc3ccc2CCc2ccc(cc2)CC3)n1C1CC1 | 105%
16 | COc1ccc(Nc2[nH]n3c(=O)cc(-c4ccccc4)nc3c2C(=O)Nc2ccc(C)cc2)c(OC)c1 | 92.1%
17 | O=c1[nH]c2ccc(Br)cc2c2c1C(c1ccc(Cl)cc1)c1c(ncn3nc(-c4ccco4)nc13)O2 (configuration not stated) | 59.1%
18 | COc1cc(-c2nn(-c3cccc(NC(=O)Nc4cc(C(F)(F)F)cc(C(F)(F)F)c4)c3)cc2-c2ccncc2)ccc1Cl | -68.1% (active)
19 | COc1cc(/C=C/C(=O)N2CCN(C(=O)/C=C/c3cc(OC)c(OC)c(OC)c3)CC2)cc(OC)c1OC | 121%

Row | SMILES | growth
20 | CCN(CC)CCOC(=O)C(c1ccccc1)(c1ccccc1)C(C)C | 95.6%
21 | C=C[C@@H]1C[C@H](O)Cc2c(C)cc(C)cc2N1 | 108%
22 | N=C(N)c1ccc(-c2cc(Cl)cc(Cl)c2)cn1 | 41.5%
23 | CCCCCCCCCCCCNC(=O)[C@H]1CSC(c2ccsc2)N1 (some centres not stated) | -93.2% (active)
24 | O=C(NCc1cn(Cc2cccc(Oc3ccccc3)c2)nn1)c1cccnc1Nc1ccc(F)cc1 | 65.9%
25 | CCN1CCN(CC(=O)N2c3cccc4cccc(c34)N(C(=O)CN3CCN(CC)CC3)C2c2cn(-c3ccccc3)nc2-c2cccc([N+](=O)[O-])c2)CC1 | 3.79% (active)
26 | O=S(=O)(NCCCNc1nccc(-n2ccc3cccnc32)n1)c1ccc(Br)cc1 | 107%
27 | COC(=O)C(Sc1ccc(Cl)cc1)C1SC(=S)N(Cc2ccccc2)C1=O (configuration not stated) | 106%
28 | Cc1ccc2[nH]c(=O)c3c(c2c1)Oc1ncn2nc(-c4ccco4)nc2c1C3c1ccc(Cl)cc1 (configuration not stated) | 93.2%
29 | c1ccc(-c2cn(-c3ccccc3)c(-c3ccccc3)n2)cc1 | 79.9%
30 | CCN(CC)CCCC(C)Nc1c2ccc(Cl)cc2nc2cc(OC)c(OC)cc12 (configuration not stated) | -13.4% (active)
31 | CN(C)c1cccc2c(S(=O)(=O)/N=C(\N)Nc3nc4ccccc4s3)cccc12 | 54.6%
32 | O=C(Nc1ccc(Cl)c(Cl)c1)NS(=O)(=O)c1cnccc1Oc1ccc(F)cc1 | 38%
33 | Cc1ccc2nc(Cl)cc(=O)n2c1 | 117%
34 | Cn1ccc(=O)c(S(N)(=O)=O)c1 | 85.8%
35 | COc1ccc(-c2c(N)n[nH]c2-c2cc3c(c(OC)c2OC)OCO3)cc1 | 108%
36 | CC(=O)Oc1csc(N(C(C)=O)c2cccc(C(F)(F)F)c2)n1 | 103%
37 | C=C1CCC2C3(C)COC(C)(C)OC3CCC2(C)C1C/C=C1/C(=O)OCC1Oc1ccccc1OC (configuration not stated) | 93.3%
38 | COc1ccc(/C=C\c2cc(OC)c(OC)c(OC)c2)cc1OC(=O)c1cccc(Cn2cc(CCOC(=O)c3cccc(Cn4nnc5c4C(=O)c4ccccc4C5=O)c3)nn2)c1 | 15.9%

Test system: SF-268 CNS
Test: as above
Conditions: 10 µM unless noted

Row | SMILES | growth
39 | CCCCN(CCCC)c1ccc(C(=N)c2ccc(N(CCCC)CCCC)cc2)cc1 | -95.9% (active)
40 | Clc1ccc(-c2nc3ccccc3s2)cc1Cl | 99.2%
41 | Cc1nc2c3c(ncn2n1)Oc1c(c(=O)[nH]c2ccccc12)C3c1ccc(Cl)cc1 (configuration not stated) | 85.7%
42 | O=C(NNC(=S)Nc1ccccc1)c1cc2ccc1CCc1ccc(cc1)CC2 | 76.6%
43 | O=C(Nc1ccc2c(c1)OCCO2)C(=O)c1c[nH]c2ccccc12 | 46.1%
44 | COc1ccc2c(c1)C(c1cc(OC)c3c(c1)OCO3)C1=C(COC1=O)N2 (configuration not stated) | 32.2%
45 | Fc1ccc(Nc2nc(NCCNc3ccnc4cc(Cl)ccc34)nc(N3CCOCC3)n2)cc1 | 66.6%
46 | S=c1[nH]nc(-c2cc3ccc2CCc2ccc(cc2)CC3)n1-c1ccccc1 | 113%
47 | CC(C)(C)NCCC(O)c1cc2c(Cl)cc(Cl)cc2c2cc(C(F)(F)F)ccc12 (configuration not stated) | -88.6% (active)
48 | COc1ccc2cc(-c3ccc(-c4ccc(C(=N)N)cc4)s3)ccc2c1 | 94.6%
49 | CCN(CC)CCC(CNc1c2ccc(Cl)cc2nc2ccc(OC)cc12)c1ccccc1 (configuration not stated) | 8.46% (active)
50 | Cc1ccc(S(=O)(=O)C2=C3C(=C(c4ccccc4)c4ccccc43)CN(S(=O)(=O)c3ccc(C)cc3)C2)cc1 | 45.3%
51 | Cc1ccc(S(=O)(=O)NCCNc2nccc(-c3c(-c4cccc(N)c4)nc4sccn34)n2)cc1 | 86.7%
52 | CC(C)NCCCNC1=C(Cl)C(=O)c2ccccc2C1=O | 91.5%
53 | COc1cccc(CC(C)=C(c2ccc(OCCN(C)C)cc2)c2ccc(OCCN(C)C)cc2)c1 | -32.9% (active)
54 | S=c1[nH]nc(-c2cc3ccc2CCc2ccc(cc2)CC3)n1C1CC1 | 103%
55 | COc1ccc(Nc2[nH]n3c(=O)cc(-c4ccccc4)nc3c2C(=O)Nc2ccc(C)cc2)c(OC)c1 | 96.2%
56 | O=c1[nH]c2ccc(Br)cc2c2c1C(c1ccc(Cl)cc1)c1c(ncn3nc(-c4ccco4)nc13)O2 (configuration not stated) | 74.3%
57 | COc1cc(-c2nn(-c3cccc(NC(=O)Nc4cc(C(F)(F)F)cc(C(F)(F)F)c4)c3)cc2-c2ccncc2)ccc1Cl | -46.3% (active)
58 | COc1cc(/C=C/C(=O)N2CCN(C(=O)/C=C/c3cc(OC)c(OC)c(OC)c3)CC2)cc(OC)c1OC | 118%

Row | SMILES | growth
59 | CCN(CC)CCOC(=O)C(c1ccccc1)(c1ccccc1)C(C)C | 86.1%
60 | C=C[C@@H]1C[C@H](O)Cc2c(C)cc(C)cc2N1 | 97.5%
61 | N=C(N)c1ccc(-c2cc(Cl)cc(Cl)c2)cn1 | 84.9%
62 | CCCCCCCCCCCCNC(=O)[C@H]1CSC(c2ccsc2)N1 (some centres not stated) | -77.1% (active)
63 | O=C(NCc1cn(Cc2cccc(Oc3ccccc3)c2)nn1)c1cccnc1Nc1ccc(F)cc1 | 67.7%
64 | CCN1CCN(CC(=O)N2c3cccc4cccc(c34)N(C(=O)CN3CCN(CC)CC3)C2c2cn(-c3ccccc3)nc2-c2cccc([N+](=O)[O-])c2)CC1 | 16.6%
65 | O=S(=O)(NCCCNc1nccc(-n2ccc3cccnc32)n1)c1ccc(Br)cc1 | 94.9%
66 | COC(=O)C(Sc1ccc(Cl)cc1)C1SC(=S)N(Cc2ccccc2)C1=O (configuration not stated) | 87.7%
67 | Cc1ccc2[nH]c(=O)c3c(c2c1)Oc1ncn2nc(-c4ccco4)nc2c1C3c1ccc(Cl)cc1 (configuration not stated) | 91.8%
68 | c1ccc(-c2cn(-c3ccccc3)c(-c3ccccc3)n2)cc1 | 85.5%
69 | CCN(CC)CCCC(C)Nc1c2ccc(Cl)cc2nc2cc(OC)c(OC)cc12 (configuration not stated) | 33.9%
70 | CN(C)c1cccc2c(S(=O)(=O)/N=C(\N)Nc3nc4ccccc4s3)cccc12 | 69.7%
71 | O=C(Nc1ccc(Cl)c(Cl)c1)NS(=O)(=O)c1cnccc1Oc1ccc(F)cc1 | 80.7%
72 | Cc1ccc2nc(Cl)cc(=O)n2c1 | 114%
73 | Cn1ccc(=O)c(S(N)(=O)=O)c1 | 100%
74 | COc1ccc(-c2c(N)n[nH]c2-c2cc3c(c(OC)c2OC)OCO3)cc1 | 99.1%
75 | CC(=O)Oc1csc(N(C(C)=O)c2cccc(C(F)(F)F)c2)n1 | 88.9%
76 | C=C1CCC2C3(C)COC(C)(C)OC3CCC2(C)C1C/C=C1/C(=O)OCC1Oc1ccccc1OC (configuration not stated) | 99.7%
77 | COc1ccc(/C=C\c2cc(OC)c(OC)c(OC)c2)cc1OC(=O)c1cccc(Cn2cc(CCOC(=O)c3cccc(Cn4nnc5c4C(=O)c4ccccc4C5=O)c3)nn2)c1 | 27.7%
